ssDAF12 agonist: S. stercoralis DAF-12 nuclear receptor activators, primary screen, cell-based, luminescence, HEK293, GRIP1 co-expression, lit1-tk-luc; activation, % at 6.8 µM; HEK293 ssDAF-12/GRIP1 lit1-tk-luc reporter; % of 3 µM dafachronic acid response; actives 1% (n = 370,000); Nuclear hormone receptor DAF-12 (Strongyloides stercoralis); AID 652126, 2013;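 active = activation above the mean over all tested compounds plus 3 SD, cut at about 0.9% in these data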;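 note: 0% = DMSO-only wells and 100% = 3 µM delta7-dafachronic acid wells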
hcDAF12 agonist: H. contortus DAF-12 nuclear receptor activators, primary screen, cell-based, luminescence, HEK293, lit1-tk-luc reporter. HEK293 hcDAF-12 lit1-tk-luc reporter; 0% DMSO, 100% Δ7-dafachronic acid. activation, % at 6.8 µM. actives 1.4% (n = 370,000);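 active = activation above the mean of all tested compounds plus 3 SD, cut at about 5.5% in these data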;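 note: 100% = response to 3 µM Δ7-dafachronic acid high control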
hgDAF12 agonist: H. glycines DAF-12 receptor agonists, primary screen, cell-based, luminescence, HEK293, GAL4 fusion, UAS-luciferase. Nuclear hormone receptor DAF-12 (Heterodera glycines), GAL4 fusion. HEK293 GAL4-hgDAF12 UAS-luciferase reporter, agonist luminescence; normalized to butyrate control. activation, % at 6.8 µM. actives 1.8% (n = 370,000). AID 687014, 2013;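 active = activation above a cutoff set at the mean of all screened compounds plus 3 SD, cut at about 10% in these data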;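 note: 0% = DMSO wells and 100% = sodium butyrate wells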
DAX1 inh-1: DAX1 (NR0B1) inhibitors on StAR promoter, primary screen, cell-based, luminescence, SF-1 (NR5A1), full-length DAX-1; HEK293T StAR-luciferase reporter, SF-1/DAX-1 repression relief; inhibition, % at 6.8 µM; actives 1.1% (n = 370,000); AID 652010, 2013;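 active = inhibition above the mean over all tested compounds plus 3 SD, cut at about 3.6% in these data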;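 note: 0% = DAX-1 cells with DMSO and 100% = cells lacking DAX-1 with DMSO; higher inhibition means more luminescence from relief of DAX-1 repression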
DAX1 inh-2: DAX1 (NR0B1) inhibitors, primary screen, cell-based, HEK293, Gal4-DAX1, luciferase luminescence; actives 0.99% (n = 340,000); inhibition, % at 6.75 µM; Nuclear receptor subfamily 0 group B member 1 (Homo sapiens), P51843; AID 504766, 2011; HEK293 Gal4-DAX1 luciferase reporter;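 active = inhibition above the mean over all tested compounds plus 3 SD, cut at about 4.2% in these data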;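 note: 0% = DAX1-transfected cells with DMSO and 100% = empty-vector control cells with DMSO; inhibition shows as a rise in luminescence from relieved DAX1 repression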
DAX1 inh confirm: DAX1 (NR0B1) inhibitors relieving SF-1 repression, confirmation, cell-based, luminescence, HEK293T, full-length DAX-1, SF-1 activated StAR promoter. AID 652134, 2013. shares compounds with DAX1 inh-1. actives 87% (n = 2,400). inhibition, % at 6.8 µM. HEK293T StAR-promoter luciferase reporter, SF-1/DAX-1 repression;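 active = inhibition above the average of every tested compound plus 3 SD, cut at about 3.8% in these data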;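 note: 0% = DAX-1 cells with DMSO and 100% = no DAX-1 control cells with DMSO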
Target sequence (P51843 whole entry, looked up): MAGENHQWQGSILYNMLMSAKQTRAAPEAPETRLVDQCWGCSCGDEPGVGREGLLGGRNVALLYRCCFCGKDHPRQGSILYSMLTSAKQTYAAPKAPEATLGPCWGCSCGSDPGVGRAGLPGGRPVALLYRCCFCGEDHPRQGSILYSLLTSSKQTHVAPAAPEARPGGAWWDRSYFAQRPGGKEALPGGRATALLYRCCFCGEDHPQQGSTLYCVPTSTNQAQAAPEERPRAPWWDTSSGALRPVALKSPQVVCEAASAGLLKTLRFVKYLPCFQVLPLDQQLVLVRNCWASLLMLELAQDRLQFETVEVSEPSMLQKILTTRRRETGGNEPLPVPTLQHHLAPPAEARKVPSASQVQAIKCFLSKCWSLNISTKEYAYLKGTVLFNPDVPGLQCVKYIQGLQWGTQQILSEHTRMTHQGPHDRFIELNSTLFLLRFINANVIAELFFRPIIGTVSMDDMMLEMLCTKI
SF1 mutant ctr: StAR reporter signal changes without DAX1, counter-screen for DAX1 inhibitor project, cell-based, luminescence, AF-2 mutant SF-1, transactivation | inhibition, % at 6.8 µM | actives 78% (n = 2,400) | HEK293 StAR-luciferase, SF-1 AF2 mutant | AID 652136, 2013 | shares compounds with DAX1 inh-1;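 active = inhibition above the mean of all tested compounds plus 3 SD, cut at about 3% in these data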;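 note: 0% = DAX-1 transfected cells with DMSO and 100% = cells without DAX-1 with DMSO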
LXRb hcDAF ctr: LXR agonists, Gal4 luciferase reporter, confirmation, counter-screen for hcDAF-12 agonist project, cell-based, luminescence, HEK293, H. contortus campaign; shares compounds with hcDAF12 agonist; HEK293 Gal4-LXR tk-luc reporter, 24 h; normalized: DMSO 0%, positive control 100%; activation, % at 6.8 µM; 3,400 tested, under 10 active; AID 743027, 2013;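 active = mean percent activation of the reporter above a cutoff set as the average over tested compounds plus their standard deviation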
hcDAF12 conf: H. contortus DAF-12 receptor agonists, confirmation, cell-based, luminescence, HEK293, lit1-tk-luc, triplicate; shares compounds with hcDAF12 agonist; HEK293 hcDAF-12 lit1-tk-luc reporter; % of Δ7-dafachronic acid response; activation, % at 6.8 µM; actives 61% (n = 3,400); AID 743032, 2013;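 active = mean activation across triplicate tests above the threshold derived from the earlier primary screen, cut at about 5.5% in these data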;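 note: 0% = DMSO only wells and 100% = 3 µM Δ7-dafachronic acid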
An asterisk follows results filed as active; / = no result given; ! = not confirmed by another sample. Compounds with a hit are over-represented: about 4.1% of the library has one in this group of screens.

SMILES	ssDAF12 agonist	hcDAF12 agonist	hgDAF12 agonist	DAX1 inh-1	DAX1 inh-2	DAX1 inh confirm	SF1 mutant ctr	LXRb hcDAF ctr	hcDAF12 conf
COc1ccc2c(c1)CCC/C2=N/OC(=O)c1ccccc1OC	-0.9	-0.8	3.0	-0.1	-1.2	/	/	/	/
C[C@H](CO)N1C[C@H](C)[C@@H](CN(C)C(=O)Nc2ccc3c(c2)OCO3)Oc2ccc(NC(=O)Cc3ccccc3)cc2C1=O	-1.3	0.8	-0.2	0.3	1.4	/	/	/	/
O=C(NC1CCN(Cc2ccc(F)cc2)CC1)c1ccccc1	-1.4	-1.6	-0.8	0.1	1.9	/	/	/	/
O=C(Nc1nc2ccccc2[nH]1)c1ccc(F)cc1	1.2*	8.0*	12.9*	5.3*	-2.1	14.0*	8.9*	1.1	4.6
Cc1ccc(C2=NN(S(C)(=O)=O)C(c3ccc4c(c3)OCO4)C2)cc1 (configuration not stated)	0.9*	12.9*	21.3*	5.4*	1.1	19.3*	9.0*	1.5	14.0*
CN1CCCC(OC(=O)c2ccc3c(c2)OCCO3)C1 (configuration not stated)	-0.1	0.7	5.8	5.4*	1.9	6.4*	3.2*	/	/
NS(=O)(=O)c1ccc(NC(=O)c2cccc3ccccc23)cc1	-1.8	-0.4	1.5	-0.1	2.1	/	/	/	/
COC(=O)[C@H]1C[C@@]2(N3CCCCC3)c3ccccc3N[C@H]2N1S(=O)(=O)c1ccc(C)cc1	-1.3	0.2	-0.5	-0.9	/	/	/	/	/
Clc1ccccc1NN=Cc1ccccn1	1.0*	12.9*	18.8*	8.0*	2.1	7.6*	4.7*	0.7	9.6*
CC(=O)c1c(C)[nH]c(C(=O)Nc2cccc(C)n2)c1C	0.4	6.9*	11.7*	11.6*	0.3	10.7*	4.7*	1.1	2.5
Cc1ccc(NC(=O)/C=C/C(=O)O)c([N+](=O)[O-])c1	-0.8	2.0	-0.2	0.1	1.8	/	/	/	/
CC(C)Oc1ccc(C(=O)NC2=NCCS2)cc1	0.4	7.5*	22.3*	9.9*	-0.1	13.6*	8.1*	1.1	4.4
O=C(Cn1nc(-c2ccccc2)ccc1=O)NCCc1ccc(F)cc1	-1.4	-0.1	0.1	-1.1	/	/	/	/	/
CC(C)NC(=O)NC(=O)COc1ccc(Br)cc1Br	0.4	7.5*	11.7*	6.3*	1.6	16.6*	6.7*	1.7	6.0*
COc1ccc(NC(=O)c2[nH]c(C)c(C(C)=O)c2C)cc1	1.7*	10.9*	11.4*	4.7*	0.5	6.5*	6.8*	0.7	10.2*
COc1cc(OC)c(NC(=O)c2ccc(F)cc2)cc1Cl	0.1	1.1	2.1	-0.5	-0.3	/	/	/	/
O=C(C1CCC1)n1ccc2ccc(-c3ccc4ccn(Cc5ccccc5)c4c3)cc21	-0.1	2.8	5.8	0.6	/	/	/	/	/
Cc1ccc(NC(=O)c2ccco2)nc1	0.1	3.8	12.1*	8.0*	3.4	8.7*	6.8*	/	/
Cc1ccc(-c2noc(-c3ccccc3Br)n2)cc1	2.9*	16.1*	14.1*	5.5*	4.2*	16.1*	7.8*	1.9	21.0*
COc1ccc(-c2csc(Nc3ncccc3C)n2)cc1OC	-1.3	0.5	4.8	0.3	0.2	/	/	/	/
CCOc1ccc(N/C=C/C(=O)c2ccccc2)c([N+](=O)[O-])c1	0.2	11.1*	9.3	7.5*	-1.6	1.3	-2.4	1.0	4.1
O=C(Nc1cccc2c1[nH]c1ccccc12)C(F)(F)F	-0.8	-0.9	-0.4	-0.5	-0.6	/	/	/	/
Cc1nc2ccc(NC(=O)c3ccc(Br)o3)cc2s1	-1.5	1.0	4.7	6.2*	2.3	13.8*	7.6*	/	/
Cn1c(=NC(=O)COc2ccccc2)sc2ccccc21	0.1	7.9*	12.5*	4.7*	4.7*	7.5*	5.1*	0.4	3.1
CC1CCC(NC(=O)C(=O)Nc2ccc3c(c2)OCO3)CC1 (configuration not stated)	0.2	7.0*	4.9	7.8*	1.6	8.9*	8.8*	1.1	5.7*
SMILES	ssDAF12 agonist	hcDAF12 agonist	hgDAF12 agonist	DAX1 inh-1	DAX1 inh-2	DAX1 inh confirm	SF1 mutant ctr	LXRb hcDAF ctr	hcDAF12 conf
O=C(Nc1ccc2c(c1)CCC2)c1ccc(F)cc1	0.8	6.7*	19.7*	5.7*	-0.3	12.8*	5.4*	1.7	6.6*
O=C(Nc1cccc(-c2ccc(N3CCOCC3)nn2)c1)c1ccc(Cl)cc1	-1.1	-0.2	4.4	2.6	0.2	/	/	/	/
CC(/C=N/NC(=O)c1cccs1)=C\c1ccccc1	1.4*	6.8*	16.3*	7.0*	1.5	17.9*	7.8*	1.8	7.2*
Cc1cccc(C(=O)NNC(=O)C2CCCCC2)c1O	-1.1	0.3	1.4	4.6*	3.3	1.6	1.1	/	/
CCOC(=O)c1nc2ccc(C)cc2c2c1C1CC(c3c(Cl)cccc31)N2C(=O)OCc1ccccc1 (configuration not stated)	-1.3	1.3	3.8	-2.5	-0.3	/	/	/	/
O=C(CCc1ccccc1)N[C@H]1[C@H](OC(=O)c2cnccn2)CCC[C@@]12C(=O)N(Cc1ccccc1)c1ccccc12	-0.5	-2.9	-0.3	-0.3	/	/	/	/	/
COc1ccc(-c2csc(-c3ccccc3)n2)c(OC)c1	2.4*	15.0*	21.5*	8.9*	4.6*	18.5*	8.5*	1.9	10.6*
COc1ccc(/C=N/Nc2cc(C)nc3c(C)cccc23)cc1	-2.1	-2.0	2.2	-0.3	-0.7	/	/	/	/
